# In all, about 8,300 sequences were measured (“log2 fold change of degron read counts, EGFP-low vs EGFP+ sorted cells (limma voom), compound-induced degradation”: median about -1.1, highest 2% from about 3.2 on). The entries come from a sample that favours the highest values as a whole.
# T1: CRBN, Q96SW2
# T1 chain: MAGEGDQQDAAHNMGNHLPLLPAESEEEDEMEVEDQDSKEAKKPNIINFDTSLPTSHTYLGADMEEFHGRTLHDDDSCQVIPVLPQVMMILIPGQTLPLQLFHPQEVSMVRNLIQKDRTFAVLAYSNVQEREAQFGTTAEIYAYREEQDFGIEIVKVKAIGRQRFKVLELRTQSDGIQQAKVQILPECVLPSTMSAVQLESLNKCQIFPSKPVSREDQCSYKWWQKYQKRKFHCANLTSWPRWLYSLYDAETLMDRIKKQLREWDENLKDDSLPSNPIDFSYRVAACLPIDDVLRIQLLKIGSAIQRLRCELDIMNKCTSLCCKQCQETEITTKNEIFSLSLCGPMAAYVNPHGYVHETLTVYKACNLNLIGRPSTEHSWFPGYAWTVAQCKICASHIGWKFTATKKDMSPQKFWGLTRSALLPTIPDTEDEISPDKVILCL
# Molecular target: T1, CRBN, Q96SW2
# Assay: log2 fold change of degron read counts, EGFP-low vs EGFP+ sorted cells (limma voom), compound-induced degradation; higher = more compound-induced degradation of the degron-EGFP fusion; degrons are variants of IKZF1/3 zinc finger 2; compound dose not given here
# Conditions: Jurkat, 18 h
# Method: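 Pooled library of 8380 IKZF3 ZF2 degron mutants (positions 146-167 varied within the IKZF3 130-189 degron; only the varied core is printed, flanks not printed) fused to EGFP with IRES-mCherry, lentivirally expressed in Jurkat cells. mCherry+ cells were treated with one IMiD compound for 18 h (dose not stated) and FACS-sorted into EGFP-low and EGFP+ populations. Degron sequences were counted by NGS, and log2FC (EGFP-low vs EGFP+) was estimated by limma voom over 3 biological replicates.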
# [1] = compound: compound 19 (5-tert-butyl-thalidomide)
# [2] = compound: compound 22 (5-morpholino-thalidomide)
# [3] = compound: compound 33 (diphenyl IMiD analogue)
# 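Note: pooled lentiviral library of zinc finger degron-EGFP fusions in mCherry-positive Jurkat cells, FACS-sorted after compound exposure, with degron abundance counted by next-generation sequencing.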
Sequence,log2 fold change of degron read counts [1],log2 fold change of degron read counts [2],log2 fold change of degron read counts [3],log2 fold change of degron read counts (compound: thalidomide)
"FGCPQCGAMFTQKGNLLRHIKL [46F_47G_49P_50Q_52G_53A_54M_55F_67L_, Q9UKT9]",1.86,-1.68,0.259,-2.04
"LICEICGFVCTQKGNLLRHIKL [46L_47I_49E_50I_52G_53F_54V_55C_67L_, Q9UKT9]",-0.507,0.245,1.34,1.57
"FECNQCGANFTQKGNLLRHIKL [46F_47E_49N_50Q_52G_53A_54N_55F_67L_, Q9UKT9]",-3.06,-3.6,-1.14,-1.62
"FDCDICGAQFTQKGNLLRHIKL [46F_47D_49D_50I_52G_53A_54Q_55F_67L_, Q9UKT9]",0.389,-1.35,-1.71,-1.04
"FTCDICGAQFTQKGNLLRHIKL [46F_47T_49D_50I_52G_53A_54Q_55F_67L_, Q9UKT9]",-0.504,1.41,1.33,1.15
"FLCDICGAQFTQKGNLLRHIKL [46F_47L_49D_50I_52G_53A_54Q_55F_67L_, Q9UKT9]",-0.363,-1.53,0.682,0.0613
"FCCDICGAQFTQKGNLLRHIKL [46F_47C_49D_50I_52G_53A_54Q_55F_67L_, Q9UKT9]",1.75,1.58,1.41,0.205
"FYCDICGAQFTQKGNLLRHIKL [46F_47Y_49D_50I_52G_53A_54Q_55F_67L_, Q9UKT9]",3.18,3.55,2.11,-0.00703
"FHCDICGAQFTQKGNLLRHIKL [46F_47H_49D_50I_52G_53A_54Q_55F_67L_, Q9UKT9]",1.04,1.14,-0.0246,-1.24
"FWCDICGAQFTQKGNLLRHIKL [46F_47W_49D_50I_52G_53A_54Q_55F_67L_, Q9UKT9]",2.88,3.68,1.52,0.174
"FQCDICGAQFTQKGNLLRHIKL [46F_47Q_49D_50I_52G_53A_54Q_55F_67L_, Q9UKT9]",-0.785,1.6,1.09,2.9
"FFCDICGAQFTQKGNLLRHIKL [46F_47F_49D_50I_52G_53A_54Q_55F_67L_, Q9UKT9]",3.41,3.28,1.67,0.0187
"FSCPQCGARFTQKGNLLRHIKL [46F_47S_49P_50Q_52G_53A_54R_55F_67L_, Q9UKT9]",0.264,-0.514,-0.493,-0.61
"LRCPICGFHCTQKGNLLRHIKL [46L_47R_49P_50I_52G_53F_54H_55C_67L_, Q9UKT9]",-0.0105,0.25,1.59,2.32
"FECEICGHTFTQKGNLLRHIKL [46F_47E_49E_50I_52G_53H_54T_55F_67L_, Q9UKT9]",-3.53,-3.12,-2.68,-2.57
"FECNVCGACFTQKGNLLRHIKL [46F_47E_49N_50V_52G_53A_54C_55F_67L_, Q9UKT9]",-1.77,-2.3,0.438,0.297
"FICEICGAIFTQKGNLLRHIKL [46F_47I_49E_50I_52G_53A_54I_55F_67L_, Q9UKT9]",-0.706,0.427,2.23,1.71
"FACEICGAIFTQKGNLLRHIKL [46F_47A_49E_50I_52G_53A_54I_55F_67L_, Q9UKT9]",3.52,1.96,0.532,0.207
"FFCEICGAIFTQKGNLLRHIKL [46F_47F_49E_50I_52G_53A_54I_55F_67L_, Q9UKT9]",3.4,3.61,1.62,0.938
"FSCEICGAIFTQKGNLLRHIKL [46F_47S_49E_50I_52G_53A_54I_55F_67L_, Q9UKT9]",2.19,1.4,1.65,0.91
"FWCEICGAIFTQKGNLLRHIKL [46F_47W_49E_50I_52G_53A_54I_55F_67L_, Q9UKT9]",3.17,3.55,2.41,0.519
"FECEICGAIFTQKGNLLRHIKL [46F_47E_49E_50I_52G_53A_54I_55F_67L_, Q9UKT9]",-1.24,-1.08,1.05,2.4
"FYCEICGAIFTQKGNLLRHIKL [46F_47Y_49E_50I_52G_53A_54I_55F_67L_, Q9UKT9]",3.43,3.53,2.4,0.401
"FDCEICGAIFTQKGNLLRHIKL [46F_47D_49E_50I_52G_53A_54I_55F_67L_, Q9UKT9]",-0.448,-0.893,-0.134,-0.014
"FNCEICGAIFTQKGNLLRHIKL [46F_47N_49E_50I_52G_53A_54I_55F_67L_, Q9UKT9]",0.366,-0.376,-0.467,-0.484
"FHCEICGAIFTQKGNLLRHIKL [46F_47H_49E_50I_52G_53A_54I_55F_67L_, Q9UKT9]",1.06,0.746,0.49,-0.388
"FGCEICGAIFTQKGNLLRHIKL [46F_47G_49E_50I_52G_53A_54I_55F_67L_, Q9UKT9]",2.93,2.72,1.73,0.804
"FRCEICGAIFTQKGNLLRHIKL [46F_47R_49E_50I_52G_53A_54I_55F_67L_, Q9UKT9]",-1.64,-0.637,1.17,1.56
